These results are taken from PubChem BioAssay (NCATS).

Test [1] can be described thus: Quantitative High-Throughput drug screen in 47 multiple myeloma cell lines against the NCATS MIPE library collection: MM1S_ATCC cell viability assay (AID 1918980). Further: nearly all actives have a fitted effect of over 45% in size. An outline of the steps:
(§1)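 MIPE 4.0 approved/investigational drugs; 500 cells/well; 48 h 37 °C humidified 5% CO2; CTG luminescence readout; DMSO = 100%, media = 0% viability.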

The nature of test [2]: Quantitative High-Throughput drug screen in 47 multiple myeloma cell lines against the NCATS MIPE library collection: MM1R_ATCC cell viability assay (AID 1918981). Further: nearly all actives have a fitted effect of over 35% in size. The procedure, abridged: as §1
Test [3] in a line: Quantitative High-Throughput drug screen in 47 multiple myeloma cell lines against the NCATS MIPE library collection: LP1_DSMZ cell viability assay (AID 1918982). Further: nearly all actives have a fitted effect of over 35% in size. An outline of the steps: as §1
A short description of test [4]: Quantitative High-Throughput drug screen in 47 multiple myeloma cell lines against the NCATS MIPE library collection: KMS28PE_JCRB cell viability assay (AID 1918983). Further: nearly all actives have a fitted effect of over 35% in size. The procedure, abridged:
as §1

The nature of test [5]: Quantitative High-Throughput drug screen in 47 multiple myeloma cell lines against the NCATS MIPE library collection: L363_DSMZ cell viability assay (AID 1918984). Further: nearly all actives have a fitted effect of over 40% in size. An outline of the steps: as §1
Test [6] is described as follows: Quantitative High-Throughput drug screen in 47 multiple myeloma cell lines against the NCATS MIPE library collection: KMS34_JCRB cell viability assay (AID 1918985). Further: nearly all actives have a fitted effect of over 40% in size. An outline of the steps: as §1
A short description of test [7]: Quantitative High-Throughput drug screen in 47 multiple myeloma cell lines against the NCATS MIPE library collection: OCIMY7_PLB cell viability assay (AID 1918987). Further: nearly all actives have a fitted effect of over 65% in size. The following applies: OCI-MY7 myeloma viability, CellTiter-Glo ATP, 48 h; viability (% of DMSO): at 45.8 µM (top of the series). An outline of the steps:
as §1

Test [8] in a line: Quantitative High-Throughput drug screen in 47 multiple myeloma cell lines against the NCATS MIPE library collection: OCIMY5_PLB cell viability assay (AID 1918988). Further: nearly all actives have a fitted effect of over 65% in size. The procedure, abridged: as §1
The nature of test [9]: Quantitative High-Throughput drug screen in 47 multiple myeloma cell lines against the NCATS MIPE library collection: OPM1_PLB cell viability assay (AID 1918989). Further: nearly all actives have a fitted effect of over 40% in size. The procedure, abridged: as §1
Test [10] is described as follows: Quantitative High-Throughput drug screen in 47 multiple myeloma cell lines against the NCATS MIPE library collection: SKMM1_PLB cell viability assay (AID 1919863). Further: nearly all actives have a fitted effect of over 35% in size. The following applies: SKMM1 myeloma viability, CellTiter-Glo ATP, 48 h; viability: active compounds read low. The procedure, abridged: as §1
(In general: In ATP-based viability assays light output follows the ATP content of the culture.)

Inconclusive results are not listed. A number with no mark means an inactive call. Calls of active or inactive are those of the source. The call rests on the fitted dose curve; in most records, active means well fitted cell-killing curve with a large enough effect; inconclusive means small, poorly fitted or top-dose-only effect, or effect the other way; inactive means no such curve, though single readings can be large or run the other way.
Potency means the concentration at half of the fitted maximal effect.

For `C[C@H]1COc2c(N3CCN(C)CC3)c(F)cc3c(=O)c(C(=O)O)cn1c23`, the Potency entry in test [1], in test [2], in test [3], in test [4], in [5] and in test [6] was “inactive” throughout. Moreover, the Potency entry in test [7], in [8] and in [9] was “inactive” throughout.

On to `C[C@H](NC(=O)C(C#N)=Cc1cccc(Br)n1)c1ccccc1`, for which the Potency in test [1] is 8330 nM (active); in [2], 2090 nM (active); in test [3], 5900 nM (active); in [4], 3720 nM (active); in [5], 11800 nM (active); in test [6], 7430 nM (active). In addition, the Potency was 743 nM (active) in test [7], 2640 nM (active) in test [8], 2090 nM (active) in [9] and 3720 nM (active) in test [10].

In the case of `NC(=NCCCCCCN=C(N)N=C(N)Nc1ccc(Cl)cc1)N=C(N)Nc1ccc(Cl)cc1`, the Potency in test [1] was 2090 nM (active); in test [2], 7430 nM (active); in [3] it was 11800 nM (active); in test [4], 16600 nM (active); in test [5] it was 8330 nM (active); in [6] it was 11800 nM (active). Besides, the Potency in test [7] was 2960 nM (active); in test [8] it was 8330 nM (active); in test [9], 2640 nM (active); in [10], 11800 nM (active).

For `CC(=O)NCC(=O)N1[C@H]2CC[C@H]1c1cc(Nc3ncc(C(F)(F)F)c(NC4CCC4)n3)ccc12`, the Potency in test [1] was 3320 nM (active); in test [2], 2350 nM (active); in test [3] it was 7430 nM (active); in [4] it was 4180 nM (active); in test [5], 935 nM (active); in test [6], 833 nM (active). In addition, the Potency in test [7] was 93.5 nM (active); in test [8], 1180 nM (active); in test [9], 590 nM (active); in test [10], 20900 nM (active).

As to `C=CCNC1=C2C[C@@H](C)C[C@H](OC)[C@@H](O)[C@@H](C)C=C(C)[C@H](OC(N)=O)[C@@H](OC)C=CC=C(C)C(=O)NC(=CC1=O)C2=O`, the Potency was 2350 nM (active) in test [1]; 1320 nM (active) in test [2]; 5900 nM (active) in test [3]; 418 nM (active) in test [4]; 26.4 nM (active) in test [5]; 235 nM (active) in [6]. In addition, the Potency in test [7] is 833 nM (active); in test [9], 1320 nM (active); in test [10] it was 833 nM (active).

Take `CC(C)(O)Cn1c(NC(=O)c2ccc(-c3cn[nH]c3)s2)nc2cc(CN3CCOCC3)ccc21`: the Potency in test [1] was 1660 nM (active); in test [2], 1660 nM (active); in [3] it was 1870 nM (active); in test [4] it was 1480 nM (active); in [5], 662 nM (active); in [6], 1320 nM (active). Also, the Potency in test [7] was 332 nM (active); in test [8] it was 1320 nM (active); in [9] it was 743 nM (active); in test [10], 2960 nM (active).

With `CN(C)c1ccc2cc(C(=O)N[C@@H](CCCN=C(N)CCl)C(=O)NCc3ccccc3)ccc2c1`, the Potency is 1180 nM (active) in test [1]; 4690 nM (active) in test [2]; 14800 nM (active) in test [3]; 11800 nM (active) in test [4]; 6620 nM (active) in test [5]; 8330 nM (active) in [6]. Besides, the Potency in [7] is 13200 nM (active); in [8], 4180 nM (active); in [9] it was 7430 nM (active); in test [10], 18700 nM (active).

Take `CCCCCCCCc1ccc(CCC(N)(CO)CO)cc1`: the Potency in [1] is 7430 nM (active); in test [2] it was 9350 nM (active); in test [3], 13200 nM (active); in [4] it was 18700 nM (active); in test [5], 4180 nM (active); in test [6], 14800 nM (active). Further, the Potency in [7] is 11800 nM (active); in test [8], 14800 nM (active); in test [9], 4690 nM (active); in [10], 23500 nM (active).

On to `CC(C)C[C@H](NC(=O)[C@@H](NC(=O)c1cccc(-c2ccccc2)n1)[C@@H](C)O)B(O)O`, for which the Potency was 13.2 nM (active) in test [1]; 13.2 nM (active) in test [2]; 29.6 nM (active) in test [3]; 23.5 nM (active) in [4]; 26.4 nM (active) in test [5]; 20.9 nM (active) in test [6]. Also, the Potency in test [7] is 14.8 nM (active); in test [8] it was 13.2 nM (active); in test [9] it was 13.2 nM (active); in test [10] it was 74.3 nM (active).

Regarding `O=C(Nc1cccc(Nc2ncc(Br)c(NCCc3cnc[nH]3)n2)c1)N1CCCC1`, the Potency in [1] is 18700 nM (active); in [2], 14800 nM (active); in test [3], 20900 nM (active); in test [4], 14800 nM (active); in test [6], 2960 nM (active); in test [7], 3720 nM (active). For the same compound, the figures for the Potency in [8], in [9] and in test [10] were 14800 nM (active), 1870 nM (active) and 23500 nM (active), respectively. Moreover, the Potency result in test [5] is “inactive”.

With `CCC(C=C[C@@H]1OC(=O)C=C[C@H]1C)=C[C@H](C)CC=CC(C)=C[C@@H](C)C(=O)[C@@H](C)[C@H](O)[C@@H](C)CC(C)=CC(=O)O`, the Potency in test [1] was 15.6 nM (active); in test [2] it was 9.8 nM (active); in test [3] it was 27.7 nM (active); in [4], 24.7 nM (active); in [5], 7.8 nM (active); in [6], 22 nM (active). Besides, the Potency in test [7] was 39.2 nM (active); in test [8], 9.8 nM (active); in test [9], 31.1 nM (active); in test [10], 22 nM (active).

Take `CN1[C@H]2CC(OC(=O)[C@@H](CO)c3ccccc3)C[C@H]1[C@H]1O[C@H]12` (some centres not stated): the Potency result in test [1], in [2], in test [3], in [4], in test [5] and in test [6] was “inactive” in each case. Also, the Potency entry in test [7], in [8] and in [9] was “inactive” throughout.

Consider `N#CNC(=NCCCCCCOc1ccc(Cl)cc1)Nc1ccncc1`, for which the Potency in [1] is 5.9 nM (active); in test [2], 9.3 nM (active); in [3], 18.7 nM (active); in test [4] it was 132 nM (active); in test [5], 662 nM (active); in [6] it was 14.8 nM (active). The Potency in test [8] was 7.4 nM (active); in [9], 3 nM (active); in [10] it was 16.6 nM (active). The Potency entry in [7] was “inactive”.
